Experimental findings from PubChem BioAssay AID588477 (NMMLSC, 2011) are described below.

Structures are written as SMILES. Activity calls are given as the source filed them.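 Rule for the calls: active = valid curve fit with half-effect dose at most 10 µM and total binding change across doses of 30 points or more; inactive = the rest.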

The experiment deals with Rho wt. Put plainly: small GTPase nucleotide-binding inhibition, multiplex panel – biochemical, round 1 SAR, Mg buffer, multiplex flow cytometry, selectivity assay for Cdc42 probe extension project, SAR follow-up (AID 588477). The conditions noted are these: GST-GTPase beads, Bodipy-GTP binding; series mostly up to 100 µM. In general terms: A flow cytometer gives signals particle by particle.

For `O=C(C#Cc1ccccc1)c1cccc([N+](=O)[O-])c1`, the call was inactive.
For `NS(=O)(=O)c1ccc(N2N=C(c3ccccc3)CC2c2ccccc2)cc1` (stereo not drawn) the value was “inactive”; for `COc1ccc(C2CC(c3ccccc3)=NN2c2ccc(S(N)(=O)=O)cc2)cc1` (stereo not drawn), “inactive”.
